# Assay outcomes as filed in PubChem BioAssay.
# DT40 TDP1 CPT = qHTS for Inhibitors of human tyrosyl-DNA phosphodiesterase 1 (TDP1): qHTS in cells in presence of CPT; chicken DT40 Tdp1-/-;hTDP1 cells + 20 nM CPT, ATP luminescence, 48 h; Potency, µM (top dose mostly 46.2 µM), most hits filed as inhibitors; 12% of 420,000 active; AID 686979, 2013; also: nearly all actives have a fitted effect of over 55% in size
#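 Chicken DT40 Tdp1-/- cells stably complemented with human TDP1 were seeded at 400 cells/well in medium containing 20 nM camptothecin, exposed to pin-transferred compounds, and grown at 37 °C for at least 48 hr. Viability was read as ATP luminescence.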
# HT1080NT lethal = qHTS for induction of synthetic lethality in tumor cells producing 2HG: qHTS for the HT-1080-NT fibrosarcoma cell line | 1.6% of 360,000 active | HT-1080-NT fibrosarcoma viability, CellTiter-Glo ATP luminescence, 48 h | AID 686970, 2013 | Potency, µM (doses to about 46.1 µM), most hits filed as cytotoxic;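 also: NT is the 2HG producing partner of a matched IDH1 knockdown line; nearly all actives have a fitted effect of over 55% in size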
#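 HT-1080-NT fibrosarcoma cells (2HG-overproducing), 750 cells/well in RPMI with 5% FBS, dosed after 2 h and incubated 48 h at 37C. CellTiter-Glo luminescence normalized to DMSO and no-cell wells; concentration-response curves fitted and classed.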
# DT40 TDP1 no CPT = qHTS for Inhibitors of human tyrosyl-DNA phosphodiesterase 1 (TDP1): qHTS in cells in absence of CPT; DT40 Tdp1-/- hTDP1 cells, no CPT, ATP luminescence, 48 h; Potency, µM (doses to about 46.2 µM), hits mostly inhibitors; 15% of 420,000 active; AID 686978, 2013; also: nearly all actives have a fitted effect of over 55% in size
#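 Growth of hTDP1-complemented DT40 Tdp1-knockout cells is measured by ATP luminescence after at least 48 hr compound exposure at 37 °C, with DMSO substituting for the 20 nM CPT used in the parallel screen.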
# HT1080 IDH1KD tx = qHTS for induction of synthetic lethality in tumor cells producing 2HG: qHTS for the HT-1080-IDH1KD cell line; HT-1080 IDH1 knockdown viability, ATP luminescence, 48 h; Potency, µM (top dose mostly 46.1 µM), usual class: cytotoxic; 2% of 360,000 active; AID 686971, 2013
#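 Knockdown cells (IDH1KD HT-1080) received compounds 2 h after plating at 750 cells/well and were kept 48 h at 37 °C in 5% FBS RPMI. A CellTiter-Glo luminescence read gave % activity for curve fitting.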
# IL1B secr inh = qHTS for Inhibitors of Inflammasome Signaling: IL-1-beta AlphaLISA Primary Screen | AID 743279, 2014 | THP-1 LPS/ATP IL-1B secretion, AlphaLISA, 16 h; stronger effect = lower value | 4.7% of 360,000 active | activity change, % at 57.5 µM; in the data active = activity change below about -50%; inconclusive = mostly about -30% to -49%
#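 Secreted IL-1B measured by AlphaLISA bead assay after 16 h compound exposure of THP-1 cells; compounds (final up to 57.5 uM) added 1 h before LPS (250 ng/mL) and ATP (1.25 mM) stimulation; lower signal means less secretion.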
# A number is an active result; - = inactive; ? = inconclusive; . = no result shown; [ ] = remark or other dose. Only some compounds are listed: those with a hit (about 19% of all), similar ones and a draw of the others. Unless noted, calls follow the shape of the dose curve; as a rule, active = well fitted curve in the direction sought with a large enough effect; inconclusive = small, poorly fitted or top-dose-only effect, or another doubt; inactive = no such curve, though single readings can be large; an effect the other way counts as inactive or inconclusive.
SMILES,DT40 TDP1 CPT,HT1080NT lethal,DT40 TDP1 no CPT,HT1080 IDH1KD tx,IL1B secr inh
CCOC(=O)N1CCN(C(=O)Cn2nc(C)n3nc(-c4ccccc4)cc3c2=O)CC1,-,-,?,-,-
COc1ccc(C(=O)CSc2nn3c(=O)c(C(C)(C)C)nnc3s2)cc1,?,-,?,?,-58.0
O=C(O)CCCN1C(=O)C(=O)/C(=C(/O)c2ccccc2)C1/C=C/c1ccccc1 (centres undefined),?,-,-,-,-
Cc1ccc(NC(=S)NCCc2c[nH]c3ccccc23)c(C)c1,13µM,-,20.6µM,-,-
COc1ccc(C(=O)NCc2nnc(SCC(=O)Nc3nc4ccccc4s3)o2)cc1,29.1µM,?,?,-,-
Cc1nc2ccccc2n1Cc1ccccc1Br,?,-,?,?,-
COc1ccc(C(=O)NCC(c2ccc3c(c2)OCO3)N2CCN(C)CC2)cc1OC (centres undefined),-,.,-,.,.
Cc1sc2ncnc(NCC3(N4CCOCC4)CCCCC3)c2c1C,21µM,-,23µM,-[9.24 µM],-
CC(C)(C)OC(=O)N1CCN(C(=O)OCC2c3ccccc3-c3ccccc32)CC1C(=O)O (centres undefined),23µM,-,?,-,-
O=C(Oc1ccc(Cl)cc1N1C(=O)CCC1=O)c1ccco1,-,-,-,-,-
COc1ccc(-n2c(COc3ccc(Cl)cc3)nnc2SCc2ccc(C#N)cc2)cc1,?,?,23.1µM,?,-
CCn1cc(C(=O)O)c(=O)c2cc(F)c(N3CCN(C(=S)Nc4ccccc4OC)CC3)cc21,-,-,?,-,-
C=CCNC(=O)/C(C#N)=C/c1ccccc1Cl,?,-,?,-,-58
COc1ccc(-c2nnc(Nc3ccc(OC)c(C(N)=O)c3)c3ccccc23)cc1,?,.,16µM,.,.
CCOc1ccc(C(=S)N2CCCC2)c(OCC)c1,21µM,-,?,-,-
C[C@@]12C(=O)OC(=O)[C@]1(C)C1CCC2O1,-,1.46µM,-,1.46µM,-
Cc1ccc2oc(-c3cccc(NC(=O)Cc4ccc(Cl)cc4)c3)nc2c1,-,.,-,.,.
COc1ccccc1CCNS(=O)(=O)c1ccc(N2CCCCS2(=O)=O)cc1,23.1µM,.,20.6µM,.,.
CC(=O)C[C@H](O)CC(=O)[C@H]1OC(=O)CCCCCCCc2ccccc21,-,-,-,-,-
NNc1ccccc1C(F)(F)F,-,-,-,-,-
Cn1nc(C(=O)NNC(=O)c2cccc(Cl)c2)ccc1=O,-,-,-,-,-
CN1CCN(c2ncnc3c2ncn3[C@H]2CN(Cc3ccc(-c4ccccc4)cc3)C[C@@H](CO)O2)CC1,?,18µM,?,9.2µM,-
O=C(CO/N=C/c1ccc(OC(F)F)cc1)NC1CCCCC1,?,-,-,-,-
CSc1ncc(Cl)c(C(=O)C(C#N)c2nc3c(C)cc(C)cc3c(=O)[nH]2)n1 (centres undefined),?,-,26µM,-,-
COc1ccc(NS(=O)(=O)c2cccc(C(=O)N/N=C/c3c(F)c(F)c(F)c(F)c3F)c2)cc1,20.6µM,?,23.1µM,?,-
SMILES,DT40 TDP1 CPT,HT1080NT lethal,DT40 TDP1 no CPT,HT1080 IDH1KD tx,IL1B secr inh
OCC1OC(n2ccc3c(NO)ncnc32)C(O)C1O (centres undefined),0.146µM,1.64µM,0.146µM,0.411µM,-102.2
CCC(=O)c1ccc(OCC(=O)Nc2ccccc2N2CCCCC2)cc1,2.6µM,-,2.9µM,-,-
COCCCNC(=O)c1cnn(-c2ccccc2Cl)c1C1CCN(C(=O)OC(C)(C)C)CC1,?,.,-,.,.
Cc1ccc(S(=O)(=O)N2CCC(=O)N(CCOCc3cccc(F)c3)CC2)cc1,-,-,?,-,-
CC(C)C[C@@H](COCc1cccc(Cl)c1)N1CCN(C(=O)c2ccc(C(F)(F)F)cc2)CCC1=O,?,?,?,?,-50
COc1ccc(/C=C/C(=O)Nc2ccc3nc4n(c(=O)c3c2)CCCC4)cc1OC,-,?,-,?,-
CC(C)C1C(=O)N(Cc2cn(CC3CCCCC3)nn2)CCS(=O)(=O)N1Cc1ccc(-c2ccncc2)cc1 (centres undefined),-,-,?,-,-
COc1ccccc1-n1nnnc1SCC(=O)Nc1ccc(C)c(N)c1,?,-,?,-,-
O=C(CNc1cccc(S(=O)(=O)N2CCOCC2)c1)N1CCc2ccccc21,-,-,-,-,-
CN1CCc2c(sc3c2C(=O)NC(c2cn(Cc4ccccc4)c4ccccc24)N3)C1 (centres undefined),21µM,-,23µM,-,?
O=C(Nc1nnc([C@H]2C[C@H](O)[C@@H](CO)O2)s1)c1ccccc1F,-,?,-,-,-
CSCC[C@@H](CO)NC(=O)[C@H]1O[C@@H](n2ccc(N)nc2=O)[C@H](O)[C@@H]1O,-,-,-,-,-
CCC1=CC(c2ccccc2)n2ncnc2N1 (centres undefined),-,-,-,-,-
Cc1cc(C(=O)Cn2c(CO)nc3ccccc32)c(C)n1C,?,-,16µM,-,-
CC(=O)c1ccc(Nc2nc(NCCO)nc(OC(C(F)(F)F)C(F)(F)F)n2)cc1,?,-,?,-,-
Cc1cc(=O)oc2c(C)c(OCC(=O)NC3CC(C)(C)NC(C)(C)C3)ccc12,-,-,-,-,-
COc1ccc(Nc2nc3cc(C)ccc3cc2C#N)c(OC)c1,1.16µM,-,0.0291µM,?,-
Cn1c(C(=O)NCCN2CCN(c3ccccc3F)CC2)cc2c(=O)n(C)c3ccccc3c21,18.4µM,-,23.1µM,-,-
CCn1cc(C(=O)N2CCN(c3cccc(C(F)(F)F)c3)CC2)c2cc(OC)c(OC)cc2c1=O,18µM,.,23µM,.,.
Cc1ccccc1-c1cnc(C(O)c2c(C)ccc3ccccc23)[nH]1 (centres undefined),?,-,?,-,-
Cc1cc(=O)c(C(=O)N(C)CCc2ccccn2)c2n1-c1ccccc1SC(c1ccsc1)C2 (centres undefined),-[9.04 µM],.,-,.,.
COc1cc(Cl)c(C)cc1NC(=O)CN1CCN(C(=O)C2CC2)CC1,?,-,?,-,-
O=C(NCCc1cccc(F)c1)C1CCC(=O)N(CCCc2ccccc2)C1 (centres undefined),18.4µM,-,?,-,-
